# Results published in PubChem BioAssay AID485313 (National Center for Advancing Translational Sciences (NCATS), 2010).
# Screen size: about 320,000 compounds; about 7,600 (2.4%) were called active. Not shown: some 3% with an inconclusive outcome. This is one part of a sample in which actives are shown more often than they occur. The call rests on the fitted dose curve; in most records, active means well fitted activation curve with a large enough effect; inconclusive means small, poorly fitted or top-dose-only effect; inactive means no such curve, though single readings can be large or run the other way.
# Assay: qHTS Assay for NPC1 Promoter Activators; further: nearly all actives have a fitted effect of over 60% in size;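 on activation: reporter is driven by a mutant NPC1 promoter; % of control where 0% means no effect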
# Details: Huh7 NPC1 promoter luciferase reporter, 24 h; series mostly up to 9.22 µM; activation: at the top concentration
# Summary of the method: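 Stably transfected Huh7 (NPC1 promoter→luciferase), 1500 cells/well in Opti-MEM + 10% FBS, 2 h settle, then compound 24 h at 37 °C. Luminescence after 10 min with Amplite reagent.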
# Potency means the concentration at half of the fitted maximal effect.
SMILES,activation,Potency
COc1ccccc1-c1sc2ccccc2c1-c1ccc(C(C)=O)cc1,17.3% (inactive),–
CCCn1c(CCNc2nc(-c3ccc(OC)cc3)cs2)nc2ccccc21,2.48% (inactive),–
O=C(CCNC(=O)c1ccc(Cl)cc1)NC1CCCc2ccccc21 (stereo not given),-2.02% (inactive),–
Cn1c(=O)c(C(=O)Nc2ncccn2)c(O)c2ccccc21,–,2820 nM (active)
O=[N+]([O-])c1ccc2c(c1)Nc1nc3ccccc3nc1N2,-0.0231% (inactive),–
Cc1cc(C(=O)CSc2nc(N)cc(=O)[nH]2)c(C)n1-c1cccc(F)c1,-13.5% (inactive),–
CCOC(=O)c1sc(NC(=O)C2CSC3(C)CCC(=O)N23)nc1C (stereo not given),-3.6% (inactive),–
Cc1ccc(Cl)cc1NC(=O)c1ccccn1,-2.16% (inactive),–
O=C(NNC(=O)c1cc2c(s1)CCCC2)c1ccccc1,21.2% (inactive),–
Clc1ccc(-c2cc(-c3ccccn3)on2)c(Cl)c1,–,100 nM (active)
COC(=O)C1CCN(C(=O)c2cc(=O)[nH]c3ccccc23)CC1,-6.71% (inactive),–
COC(=O)c1ccc(NCC(=O)c2ccccc2)cc1,–,2510 nM (active)
Cc1ccc(-c2csc(-c3cc(C)on3)n2)cc1,24% (inactive),–
Cc1cccc(-n2cnc(C(=O)NNC(=S)Nc3ccccc3)c2)n1,-1.83% (inactive),–
COc1ccc2oc(=O)c(C(=O)N3CCCC3)cc2c1,-0.759% (inactive),–
COc1ccc(C2=NN(C(=O)CSc3nnnn3C)C(c3ccco3)C2)cc1 (stereo not given),1.31% (inactive),–
O=C(CNS(=O)(=O)c1ccc2c(c1)OCCCO2)N1CCN(c2ccc(F)cc2)CC1,4.82% (inactive),–
Cc1nonc1NC(=O)CSc1nc2ccccc2cc1C#N,2.61% (inactive),–
O=C(CNc1ccccc1N1CCCC1=O)Nc1cc(Cl)ccc1-n1cncn1,-0.612% (inactive),–
CCOC(=O)c1cc2ccccc2n1CC(=O)c1ccccc1,-2.8% (inactive),–
O=C(CN1C(=O)NC2(CCCCC2)C1=O)N1CCN(C(=O)c2cccs2)CC1,-1.5% (inactive),–
Nc1c(N(Cc2ccco2)C(=O)c2cccc(F)c2)c(=O)[nH]c(=O)n1Cc1ccccc1,1.11% (inactive),–
Cc1nc(-c2ccccc2)sc1C(=O)/C=C/N(C)C,–,2820 nM (active)
CC(=O)NCc1ccc(-c2csc(NC(=O)CCCc3nc4ccccc4c(=O)[nH]3)n2)cc1,-1.72% (inactive),–
COc1ccc(-c2nc(-c3ccccc3)no2)c(OC)c1,–,3550 nM (active)
Cc1c2cnn(CC(=O)NCCCN3CC(C)CC(C)C3)c(=O)c2c(C)n1Cc1ccc(Cl)cc1 (stereo not given),-0.386% (inactive),–
O=C(Nc1ccc2c(c1)OCO2)C1CC1(Cl)Cl (stereo not given),21.2% (inactive),–
Cc1nn2cc(-c3ccc(Cl)cc3)cnc2c1Br,–,2240 nM (active)
O=C(N/N=C/c1ccco1)c1csc2c1CCCC2,25.4% (inactive),–
COc1ccc(-c2nnc(SC(C)C(=O)NC3CC3)o2)cc1 (stereo not given),-0.432% (inactive),–
